Sampled rows, rich in hits. Any-hit rate of the full collection: about 2.4%.
POLK inh: qHTS for Inhibitors of Polymerase Kappa; DNA polymerase kappa (Homo sapiens), Q9UBT6; AID 588579, 2011; Potency, µM (highest dose often 107 µM), for the others: at the top dose activity, negative = inhibition, actives largely listed as inhibitors; purified Pol kappa, fluorescent DNA synthesis assay, 10 min; actives 0.53% (n = 400,000); note: % is set by controls: 0 for no effect and ±100 for the full control effect
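Activity was followed as the change in fluorescence between reads at 0 and 10 min after starting the reaction with 50 nM substrate. Beforehand, 10 nM polymerase had been preincubated with compound for 15 min at room temperature.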
WRN helicase inh: qHTS for Inhibitors of WRN Helicase; Bifunctional 3'-5' exonuclease/ATP-dependent helicase WRN (Homo sapiens), Q14191; actives 0.46% (n = 360,000); Potency, µM (titrated, usually from 114 µM), for inactives: at the top dose activity change, negative = inhibition, usual class: inhibitors; WRN helicase unwinding, fluorescent forked duplex, kinetic; note: % is set by controls: 0 for no effect and ±100 for the full control effect; nearly all actives have a fitted effect of over 55% in size
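Enzyme (20 nM final) and test compound sit together 15 min at room temperature before substrate addition. Substrate is a single-forked duplex oligonucleotide (100 nM) labelled with fluorophore and quencher, with 2 mM ATP; helicase unwinding raises red fluorescence, read kinetically.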
POLH inh: qHTS for Inhibitors of Polymerase Eta; AID 588591, 2011; DNA polymerase eta (Homo sapiens), Q9Y253; Potency, µM (doses to about 114 µM), inactives show at the highest dose activity change, negative = inhibition, actives largely listed as inhibitors; recombinant Pol eta, fluorescent DNA replication assay; actives 1.2% (n = 390,000); note: % is set by controls: 0 for no effect and ±100 for the full control effect
Target sequence (Q9Y253 whole entry, looked up): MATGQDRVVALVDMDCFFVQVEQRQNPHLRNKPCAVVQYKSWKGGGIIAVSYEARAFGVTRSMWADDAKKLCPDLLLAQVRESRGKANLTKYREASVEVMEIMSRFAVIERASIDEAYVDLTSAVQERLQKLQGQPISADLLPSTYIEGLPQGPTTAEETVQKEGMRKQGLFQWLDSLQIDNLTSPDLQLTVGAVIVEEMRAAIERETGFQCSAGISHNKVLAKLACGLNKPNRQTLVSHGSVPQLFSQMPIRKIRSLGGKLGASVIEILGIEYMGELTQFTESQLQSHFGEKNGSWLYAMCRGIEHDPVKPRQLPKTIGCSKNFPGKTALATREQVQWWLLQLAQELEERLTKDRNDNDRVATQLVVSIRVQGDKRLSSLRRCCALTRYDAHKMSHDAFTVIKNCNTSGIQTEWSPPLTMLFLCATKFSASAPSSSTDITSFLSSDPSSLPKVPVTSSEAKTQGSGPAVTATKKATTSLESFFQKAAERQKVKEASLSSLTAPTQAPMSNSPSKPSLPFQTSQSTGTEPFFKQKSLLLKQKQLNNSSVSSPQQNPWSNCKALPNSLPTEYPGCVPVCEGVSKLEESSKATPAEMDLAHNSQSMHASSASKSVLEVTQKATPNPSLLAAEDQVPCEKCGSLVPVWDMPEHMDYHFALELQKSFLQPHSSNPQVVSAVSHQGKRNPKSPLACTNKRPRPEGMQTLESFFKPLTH
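Pol eta (10 nM) was preincubated with compounds for 15 min at room temperature, after which fluorescent replication substrate (50 nM final) was added to start the reaction. Fluorescence was read kinetically at 0 and 10 min.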
POLB inh: qHTS Assay for Inhibitors of DNA Polymerase Beta; Pol beta primer extension/strand displacement, fluorescence kinetic; P06746; Potency, µM (doses to about 114 µM), without a hit: top-dose activity change, negative = inhibition, most hits filed as inhibitors; actives 1.3% (n = 340,000); AID 485314, 2010; note: % is set by controls: 0 for no effect and ±100 for the full control effect
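10 nM enzyme + cpd, 15 min RT; start with substrate 50 nM final; read 0 min and after 10 min RT. Corrected, normalized data; 4-parameter Hill curve fit.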
FEN1 inhibitor: qHTS Assay for the Inhibitors of Human Flap endonuclease 1 (FEN1); P39748; Recombinant FEN1 flap cleavage, fluorescence, 15 min; Potency, µM (top dose mostly 114 µM), inactives show at the highest dose activity change, negative = inhibition, most hits filed as inhibitors; actives 0.35% (n = 390,000); note: % is set by controls: 0 for no effect and ±100 for the full control effect; nearly all actives have a fitted effect of over 65% in size
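FEN1 at 10 nM, compound pretreatment for 15 min (room temperature), 50 nM final substrate to initiate; endpoint reads at 0 and 15 min; DMSO-only plates used as vehicle background.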
Pol iota inh: qHTS for Inhibitors of Polymerase Iota | DNA polymerase iota (Homo sapiens), Q9UNA4 | Pol iota fluorescent replication assay, 10 min | Potency, µM (titrated, usually from 115 µM), for the others: at the top dose activity, negative = inhibition, usual class: inhibitors | actives 1% (n = 390,000) | AID 588590, 2011
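Pol iota at 10 nM preincubated 15 min with compounds at room temperature; reaction started with fluorescent substrate, 50 nM final. Fluorescence read kinetically at 0 and 10 min; buffer-only wells as negative control.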
Numbers without * were called inactive; u = inconclusive; x = not tested or not shown; [ ] = remark or other dose. Calls come from the whole dose curve; as a rule, active = well fitted curve in the direction sought with a large enough effect; inconclusive = small, poorly fitted or top-dose-only effect, or another doubt; inactive = no such curve, though single readings can be large; an effect the other way counts as inactive or inconclusive. Potency is the fitted concentration of half-maximal effect.

SMILES	POLK inh	WRN helicase inh	POLH inh	POLB inh	FEN1 inhibitor	Pol iota inh
CC(=O)c1cccc(NC(=O)c2oc3c(c2C)-c2nn(Cc4ccc(Cl)cc4)cc2CC3)c1	-4.4%	x	-9.9%	2.8%	12.2%	-0.8%
Cn1nnnc1SCCNCc1ccccc1OCc1ccccc1	2.9%	-32.1%[57.1 µM]	-6.4%	28.2µM*	-0.2%	14.1%
CCn1c(O)c(/C=C/C=C/C=Nc2ccccc2)sc1=S	-25.9%	-27.5%	-12.4%	1.4%	11.7%	u
CCOC(=O)C(=CNc1ccc(Cl)cn1)C(=O)OCC	-9.5%	1.0%	-13.3%	-4.0%	0.0%	-7.4%[58.9 µM]
CC(C)(C)c1ccc(/C=N/Nc2nncn2N)cc1	-2.8%	3.0%[11.6 µM]	-7.5%	-18.7%	-12.1%	3.16µM*
O=C(NCc1ccco1)c1cccs1	-15.0%	-32.9%[57.1 µM]	u	-9.6%	-2.7%	u
C=CCN(C)CCCCCCOc1ccc(C(=O)c2ccc(Br)cc2)c(F)c1	2.2%[60.1 µM]	x	x	x	-1.6%	42.8%
Cc1c(Cl)cccc1-c1ccc(/C=N/n2cnnc2)o1	6.1%	-6.5%	3.8%	0.3%	-10.4%	4.0%
CCC(=O)N(CCC(c1ccccc1)c1ccco1)Cc1cccs1 (configuration not stated)	-9.1%	-3.2%[57.1 µM]	-23.3%	7.0%	16.3%	1.3%
CCOC(=O)C1=C(O)c2ccccc2C(=O)/C1=C\c1ccc(C)cc1	-2.1%	44.7µM*	u	-9.7%	50.1µM*	u
Cc1ccc(NC(=O)c2cnn3c2NC(=C2CC2)C=C3C(F)F)cc1C	-7.5%	x	x	x	-1.4%	7.6%
Cc1ccc(OCC(=O)OCc2cc(=O)n3nc(-c4cccs4)sc3n2)cc1C	-38.2%	x	-19.3%	u	-3.3%	u
CN(C)c1ccc(/C=C/c2nc3ccccc3s2)cc1Cl	0.0%	x	x	x	u	-26.5%
C=C1C=C(C)n2ncc(C(=O)Nc3cccc(C(=O)Nc4cccc(C(F)(F)F)c4)c3)c2N1	-10.1%	x	x	x	-16.2%	6.9%
O=C1/C(=C/c2ccco2)SC(=S)N1CCC(=O)N1CCCCC1CCO (configuration not stated)	11.3%	56.2µM*	22.4µM*	u	0.8%	15.3%
Cc1nnc(Sc2cc(C(=O)NCc3ccco3)c3ccccc3n2)s1	-12.0%	9.3%	u	22.4µM*	-10.1%	u
CCc1nnc(NS(=O)(=O)c2ccc(N3C(=O)C4CC=C(Cl)CC4C3=O)cc2)s1 (configuration not stated)	-17.4%	-19.1%[11.6 µM]	44.7µM*	26.8%	-15.2%	u
Cc1ccc(C)c(-n2c(CCC(=O)O)ccc2-c2ccc(Cl)cc2)c1	4.4%	x	13.9%	7.94µM*	7.8%	-16.1%
COc1cc(/C=C2\C(=N)N3N=C(S(C)(=O)=O)SC3=NC2=O)cc(OC)c1OCCOc1ccc(C)cc1	-12.8%	-11.9%[11.6 µM]	-10.8%	3.4%	-0.7%	u
C#CCOCCOCCOCCNc1nc(N2CCN(C(=O)CCCCCCCCCCNC(=O)Cn3cc(CCCCCN)nn3)CC2)nc(N2CCN(C(=O)CCCCCCCCCCNC(=O)[C@H](CO)n3cc(CCCCCN)nn3)CC2)n1	2.9%	79.4µM*	-16.7%	x	u	u
Cc1ccc(/C=C2/CNC/C(=C\c3ccc(C)cc3)C2=O)cc1	4.6%[60.1 µM]	x	x	x	x	x
CCOC(=O)CCc1c(C)c2cc3c(c(C)c2oc1=O)OCN(CCc1ccccc1OC)C3	0.0%	x	-9.8%	-0.7%	2.5%	-1.2%
O=C(Nc1ccccc1)c1cn2ccccc2n1	-13.7%	-4.8%	-7.7%	9.3%	-9.0%	-19.4%
O=c1nc(SCc2c(F)cccc2Cl)nc(-c2ccc(Cl)cc2)[nH]1	-1.2%	6.8%[11.6 µM]	89.1µM*	2.6%	-21.7%	24.7%
CCCCCCCCCCCC(=O)OCC(O)C1OCC(O)C1O (configuration not stated)	-7.7%[19.4 µM]	x	x	x	x	x
SMILES	POLK inh	WRN helicase inh	POLH inh	POLB inh	FEN1 inhibitor	Pol iota inh
C#CCNC(=O)C1=C[C@@H](c2ccc(C#C)cc2)C[C@@H](OCCCCO)O1	u	-30.7%	25.1µM*	x	u	50.1µM*
CN(/C=C/C(=C/C=[N+](C)c1ccccc1)OCCCS(=O)(=O)[O-])c1ccccc1	u	-27.6%	u	28.2µM*	-10.3%	u
COc1ccccc1NC(=O)CSc1nc(-c2ccc(C(C)(C)C)cc2)c(C#N)c(=O)[nH]1	-19.8%	x	x	79.4µM*	-11.7%	-28.7%
CC(=O)NCc1ccc(C(=O)COC(=O)COc2ccc(Cl)c(C)c2)s1	-22.8%	-5.3%	-10.5%	x	-20.1%	u
COc1cc(/C=C/C(=O)O)cc(S(=O)(=O)NC2CCCC2)c1OC	-8.2%	-0.9%	-12.8%	-0.7%	0.8%	9.5%
CC(=O)Nc1ccc(Sc2ccc([N+](=O)[O-])o2)cc1	-23.1%	-11.0%	31.6µM*	x	3.1%	u
CCCSc1nnc(NC(=O)CSc2nc3[nH]c(=O)cc(O)c3s2)s1	-29.2%	-10.2%	56.2µM*	x	-8.6%	35.5µM*
Cc1ccc(C2CC(=O)Oc3cc(O)ccc32)cc1 (configuration not stated)	-13.9%	13.7%	4.7%	-6.9%	14.1%	23.5%
CCCOc1ccc(/C=N/NC(=O)c2ccc(Cn3cc([N+](=O)[O-])cn3)o2)cc1	-15.8%	-15.6%[57.1 µM]	-6.3%	31.6µM*	-4.5%	u
CC[C@H](C)[C@H](NC(=O)CNC(=O)[C@H](CCCNC(=N)N)NC(=O)[C@H](CO)NC(=O)[C@H](C)NC(=O)[C@H](Cc1ccc(O)cc1)NC(=O)[C@H](Cc1c[nH]c2ccccc12)NC(=O)[C@H](C)NC(=O)[C@@H]1CCCN1C(=O)[C@H](CC(N)=O)NC(=O)[C@@H](NC(=O)[C@H](CC(=O)O)NC(=O)[C@@H]1CCCN1C(=O)[C@@H](N)[C@@H](C)O)[C@@H](C)CC)C(=O)N[C@@H](CCCNC(=N)N)C(=O)N1CCC[C@H]1C(=O)N[C@H](C(=O)NCC(=O)N[C@@H](CCCNC(=N)N)C(=O)N[C@@H](Cc1ccccc1)C(N)=O)C(C)C	-6.0%[12 µM]	x	x	x	x	x
COCCN(Cc1cc2cc(C)cc(C)c2nc1Cl)C(=O)Nc1ccccc1	-8.8%	-9.4%	-13.8%	u	-18.6%	34.9%
C=CCc1cccc2cc(C(=O)Nc3ccc(F)cc3)c(=O)oc12	-24.8%	6.8%	-0.9%	-29.6%	-8.9%	2.5%
Cc1cc(C)c2oc(-c3ccc(C)c(NC(=S)NC(=O)/C=C/c4ccco4)c3)nc2c1	-5.1%	-15.1%	u	20µM*	-2.7%	-2.0%
COc1cc(/C=C/C(=O)O)ccc1S(=O)(=O)N1CCCc2ccccc21	-18.9%	-6.3%	4.3%	22.7%	5.0%	5.3%
Cc1cc(C)cc(NC(=O)c2sc3nc(-c4cc5ccccc5oc4=O)[nH]c(=O)c3c2C)c1	-13.3%	x	-11.6%	-6.4%	-5.9%	7.3%
O=C(OCC(=O)N1N=C(c2ccc(Cl)cc2)CC1c1ccco1)c1cccnc1 (configuration not stated)	44.7µM*	u	28.2µM*	x	u	u

Source: PubChem (National Center for Advancing Translational Sciences (NCATS))
